# Assay outcomes deposited in PubChem by several laboratories.
# Sampled rows, rich in hits. Any-hit rate of the full collection: about 0.43%.
# PKA-R2B act: PKA-R2B complex activation | activation, % at 11.4 µM | P22694+P31323 | AID 504700 | PKA-R2B holoenzyme dissociation, Cy5-IP20 fluorescence polarization; R2B truncated from residue 108, S112A mutant; 0% DMSO only, 100% 113 µM cGMP | hit rate 0.079% among 340,000;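 active = activation above a cutoff set at the mean over all compounds plus 3 SD, cut at about 18% in these data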;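 note: higher means more holoenzyme dissociation and a rise in polarization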
# HDAC3 inh: blocks human histone deacetylase 3; O15379; recombinant HDAC3, fluorogenic peptide/trypsin coupled, fluorescence; inhibition, % at 8.3 µM; hit rate 0.15% among 320,000; AID 2718; in the data active = inhibition above about 26%, passing the limit was not always enough
# Target sequence (O15379 whole entry, looked up): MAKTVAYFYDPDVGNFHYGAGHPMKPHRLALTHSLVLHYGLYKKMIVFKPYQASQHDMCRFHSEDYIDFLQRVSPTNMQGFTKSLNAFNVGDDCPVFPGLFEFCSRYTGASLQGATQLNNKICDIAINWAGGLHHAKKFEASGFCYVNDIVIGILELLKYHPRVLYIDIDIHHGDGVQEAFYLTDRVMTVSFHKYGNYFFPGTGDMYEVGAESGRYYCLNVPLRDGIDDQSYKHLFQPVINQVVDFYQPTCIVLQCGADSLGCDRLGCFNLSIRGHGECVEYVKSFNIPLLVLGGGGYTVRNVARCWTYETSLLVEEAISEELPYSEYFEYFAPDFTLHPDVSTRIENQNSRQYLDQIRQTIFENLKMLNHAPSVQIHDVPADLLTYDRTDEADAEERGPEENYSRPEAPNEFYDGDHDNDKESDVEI
# Rtt109 Vps75: inhibitors of Candida albicans Rtt109/Vps75 histone acetyltransferase; purified Rtt109/Vps75, ThioGlo CoA-SH fluorescence, 4 h; inhibition, % at 34.9 µM; hit rate 0.16% among 330,000;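 active = inhibition of at least 50% in every replicate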
# PKA-R1A act: PKA-R1A complex activation. hit rate 0.083% among 340,000. activation, % at 11.4 µM. P00514+P68181. PKA-R1A dissociation, Cy5-IP20 fluorescence polarization; scaled: DMSO 0%, 113 µM cGMP 100%. AID 504707;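 active = percent activation above the mean of all tested compounds plus 3 SD, cut at about 19% in these data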;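 note: higher means more PKAc released from R1A so a rise in polarization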
# A number is an active result; - = inactive; . = no result given.
SMILES,PKA-R2B act,HDAC3 inh,Rtt109 Vps75,PKA-R1A act
CC(C)=CCC[C@](C)(O[C@@H]1O[C@H](CO[C@@H]2O[C@H](CO)[C@@H](O)[C@H](O)[C@H]2O)[C@@H](O)[C@H](O)[C@H]1O)C1CC[C@]2(C)C1C(=O)CC1[C@@]3(C)CC[C@H](O[C@H]4O[C@@H](CO)[C@H](O)[C@@H](O)[C@@H]4O)C(C)(C)C3CC[C@]12C (stereo partly drawn),-,-,-,-
Cc1noc(C)c1COC(=O)C1CCN(S(=O)(=O)c2ccc(F)cc2)CC1,-,-,-,-
COc1ccc2[nH]c3c(c2c1)CCNC3=O,-,-,-,-
S=C1Cc2ccccc2N1,-,.,-,-
Cc1cc(C(=O)CN2C(=O)C(=O)N(Cc3ccccc3)C2=O)c(C)n1CC1COc2ccccc2O1 (stereo not drawn),-,-,-,-
O=C(c1csc2c1CCCC2)n1cccn1,-,78.8,-,-
COc1cccc(/C=C2/Sc3ccc(C(=O)NCCCN4CCCC4)cc3NC2=O)c1,-,-,60.3,-
C[C@]12CC[C@@H]3c4cc(O)c(O)cc4CC[C@H]3[C@@H]1CC[C@@H]2O,-,-,122.5,-
C[C@H](CO)N1C[C@H](C)[C@@H](CN(C)Cc2ccncc2)Oc2ccc(NC(=O)CCCCCC(=O)Nc3ccccc3N)cc2C1=O,-,89.9,-,-
CCCc1nnc(NC(=O)CN2C(=O)c3ccccc3C2=O)s1,-,-,-,-
O=C(O)COc1ccccc1O,-,-,60.2,-
Cc1ccc(CN2CCN(CC(=O)NCc3ccccc3)CC2)cc1,-,-,53.2,-
CCc1nnc(NC(=O)CN2C(=O)c3ccccc3C2=O)s1,-,-,54.6,-
COc1ccccc1C(=O)COC(=O)CNS(=O)(=O)c1ccc(C)cc1,-,-,-,-
Nc1nc2ccccc2[nH]1,-,-,-,-
C[C@H](CO)N1C[C@H](C)[C@@H](CN(C)Cc2ccncc2)Oc2ccc(NC(=O)Cn3cnnn3)cc2C1=O,-,-,-,-
c1ccc(Cn2ncc3c(Nc4ccccc4)ncnc32)cc1,-,.,-,-
S=c1[nH]nc(-c2cc(-c3ccccc3)n[nH]2)n1/N=C/c1ccccc1,-,-,-,-
Cc1ccc2nc(-c3ccc(NC(=S)NC4CC(C)(C)NC(C)(C)C4)cc3)sc2c1,-,-,62.2,-
Cc1ccc(Nc2nc(=O)c3cccnc3s2)cc1,-,-,-,-
COc1cccc(C(=O)n2c(SC)nc3cc4c(cc32)OCCO4)c1,-,92.0,-,-
CCNC(=O)CN1C(=O)NC2(CCOc3ccccc32)C1=O (stereo not drawn),-,-,-,-
Nc1ccccc1Sc1nc2ccccc2[nH]1,-,-,101.4,-
CCOc1ccc(N2C(=O)CC(Sc3ccccc3C(=O)O)C2=O)c([N+](=O)[O-])c1 (stereo not drawn),-,-,65.4,-
COc1ccc(OC)c(Nc2nc(=O)c3cccnc3s2)c1,-,.,112.3,-
SMILES,PKA-R2B act,HDAC3 inh,Rtt109 Vps75,PKA-R1A act
CCOC(=O)c1c(N2C(=O)CC(Sc3ccccc3C(=O)O)C2=O)sc2c1CCCC2 (stereo not drawn),-,-,88.3,-
CCCc1cc(C(=O)N/N=C/c2cccn2C)cs1,-,-,-,-
C[C@@H]1CNC(=O)c2c(C(=O)N[C@H](C)c3ccccc3)ncn21,-,.,.,-
Cc1cccc(C)c1Nc1nnc(SCC(=O)c2ccc(Br)s2)s1,-,27.0,-,-
O=[N+]([O-])c1cc(-c2nnc(-c3ccccc3)o2)ccc1Oc1ccc(Cl)cc1,-,-,-,-
c1ccc(Cn2nnnc2C(c2ccccn2)N2CCOCC2)cc1 (stereo not drawn),-,-,62.6,-
CC(NC(=O)C1CC=CCC1C(=O)O)C1CC2CCC1C2 (stereo not drawn),-,-,-,-
Cc1cc(C)c(S(=O)(=O)/N=C2/C=C(Sc3ncn[nH]3)C(=O)c3ccccc32)cc1C,-,40.3,-,-
c1ccc(COC2COC3C(OCc4ccccc4)COC23)cc1 (stereo not drawn),-,.,-,-
COc1cccc(C(=O)NNC(=O)CCC(=O)O)c1,-,.,54.1,-
O=c1[nH][nH]c(=S)n1C1CCCCC1,.,32.1,.,.
CC(=O)OCC1O[C@@H](O[C@@H]2C[C@H]3C(C)(C)[C@H](OC(C)=O)CC[C@]3(C)[C@H]3CC[C@]45C[C@]4(CC[C@H]5[C@@H](C)C[C@@H](O)[C@H](O)C(C)(C)O)[C@@]32C)[C@H](O)[C@@H](O)[C@@H]1O (stereo partly drawn),.,41.9,.,.
CCN(CC)C(=O)C1CCN(S(=O)(=O)c2ccc(-n3cnnn3)cc2)CC1,-,-,-,-
